PP1 inh – PP1-alpha (human) inhibition in PP5 counter-screen; AID 2235; P62136; 320,000 tested, 0.9% active; inhibition, % at 6.7 µM; purified PP1alpha, OMFP fluorescence;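 active means inhibition above the mean inhibition of all tested compounds plus 3 SD, computed separately for each screening campaign, cut at about 15% in these data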
PP5 primary – inhibitors of human protein phosphatase 5 (PP5); purified PP5c, OMFP substrate fluorescence; inhibition, % at 6.7 µM; 320,000 tested, 0.18% active; AID 1987;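 active means inhibition above the campaign's mean inhibition across all tested compounds plus 3 SD, cut at about 9.5% in these data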;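 further: 0% = DMSO only and 100% = 100 µM cantharidin control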
CSC inhib – blocks cancer stem cells; cancer stem cell-like cells viability, luminescence; 300,000 tested, 1.1% active; inhibition, % at 7.5 µM; AID 2717; in the data active means inhibition above about 75%; tested in HMLE shEcad cells
Calb FLC – affects C. albicans growth with fluconazole; C. albicans CaCi-2 (fluconazole-resistant clinical isolate) + fluconazole, Alamar Blue growth, 48 h; growth inhibition, % (concentration not given with the values); 300,000 tested, 0.57% active;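 active means growth inhibition above about 58% in most replicates, limit read from the data, passing the limit was not always enough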;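 further: all wells also contain fluconazole at 8 µg/ml as a sub-toxic cotreatment; 0% = median of DMSO wells and 100% = median of geldanamycin control wells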
ALR H2O2 inh – inhibitors of human sulfhydryl oxidase ALR; P55789; purified ALR, DTT oxidation, H2O2 HRP-luminol luminescence; inhibition, % (no concentration beside the values); 290,000 tested, 3.8% active; AID 485317;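 active means mean replicate inhibition above about 79%, with every replicate also reaching it, limit read from the data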
Target sequence (P55789 whole entry, looked up): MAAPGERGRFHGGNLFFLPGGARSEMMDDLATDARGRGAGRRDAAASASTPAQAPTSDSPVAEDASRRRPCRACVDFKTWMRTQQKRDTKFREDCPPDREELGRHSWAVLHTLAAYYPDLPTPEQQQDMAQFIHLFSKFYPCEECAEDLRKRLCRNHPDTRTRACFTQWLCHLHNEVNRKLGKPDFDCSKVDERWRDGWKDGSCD
Starred values were filed as active, the others as inactive; / = no result given. Compounds with a hit are over-represented: about 5.4% of the library has one in this group of screens.

SMILES	PP1 inh	PP5 primary	CSC inhib	Calb FLC	ALR H2O2 inh
COc1cccc(-c2nnc(SCC(=O)N3CCCc4ccccc43)o2)c1	0.7	4.1	-8.8	3.4	87.4*
COc1ccc(-c2cc(C)no2)cc1S(=O)(=O)N(C)c1cccc(C)c1	3.9	3.6	-2.6	92.3*	1.3
S=c1[nH]nc(-c2ccco2)n1/N=C/C=C/c1ccccc1	2.0	3.9	7.1	-3.7	98.3*
COc1ccc(OCC(=O)N/N=C(\C)c2ccc(OC)cc2)cc1	-0.3	-0.5	-8.4	-0.1	/
Cc1cccc(N2CCN(C(=O)CCN3C(=O)C4C5C=CC(C5)C4C3=O)CC2C)c1 (stereo not given)	-0.2	4.9	-10.0	5.2	84.1*
Cc1ccccc1Nc1nc(CSc2nnc(-c3ccoc3C)n2C)cs1	3.8	-0.3	-7.3	-3.5	97.0*
O=C1CSC(c2cccnc2)N1c1ccc(Cl)cc1 (stereo not given)	-2.8	-2.1	-15.5	-4.0	98.9*
COCCNC(=S)N(c1ccccc1)C(C)C	-0.5	0.6	5.8	-0.8	49.6
Cc1ccc(-c2cnc3cc(C)nn3c2)cc1	-3.4	2.2	2.6	3.6	-6.9
COc1cc(CNc2ccc(N3CCOCC3)cc2)cc(Br)c1OC	-3.0	1.6	-3.8	2.7	98.3*
C=CCn1cnc2c(nnn2-c2ccc(Cl)cc2)c1=O	-3.3	-1.1	6.8	-7.6	-11.7
O=C(CN1CCCC1c1cccs1)Nc1cc(S(=O)(=O)N2CCCC2)ccc1Cl (stereo not given)	/	/	-0.1	/	/
CC1CCN(C(=O)CSCC(=O)Nc2nc(-c3cccs3)cs2)CC1	-3.7	0.9	-7.4	-0.5	98.5*
S=c1[nH]nc(-c2cc(-c3ccccc3)n[nH]2)n1/N=C/c1ccc(Cl)c(Cl)c1	-2.4	3.8	12.7	-0.1	/
O=C(NCC1CCCO1)c1ccc(S(=O)(=O)N2CCC(c3nc4ccc(Cl)cc4[nH]3)CC2)cc1 (stereo not given)	-1.6	1.9	12.3	4.1	-9.6
CCN(CC)c1ccc(CN2CCC(C(=O)NCc3ccc(C)cc3)CC2)cc1	-3.8	0.0	-15.5	-38.4	81.8*
NS(=O)(=O)OCC1CCCCC1	-2.0	-0.5	-32.2	-3.1	9.6
CC(C)CNC(=O)C(=O)N/N=C/c1cccs1	1.0	0.8	-11.0	-36.5	82.3*
O=C(NCCC1CCCCN1S(=O)(=O)c1ccccc1)C(=O)Nc1ccccc1F (stereo not given)	-0.6	0.7	12.8	3.3	/
O=C(CSC1=NNC(c2ccccn2)S1)Nc1ccc(C(F)(F)F)cc1 (stereo not given)	-2.5	1.1	93.4*	-0.6	/
CCc1c(C)c(C#N)c2nc3ccccc3n2c1NCCN(C)C	-2.5	0.3	-1.2	43.1	11.3
COCCN(C(=O)COC(=O)CSc1ccc2ccccc2c1)c1c(N)n(Cc2ccccc2)c(=O)[nH]c1=O	-0.3	-0.7	-9.2	2.9	98.2*
O=S(=O)(Nc1cccc(-c2ccc(N3CCCCCC3)nn2)c1)c1ccc(F)cc1	5.2	3.3	28.1	17.3	-2.1
Cc1cc(C)n(-c2ccc(F)cc2)c(=O)c1C(=O)O	-5.2	0.8	-0.4	-4.9	-4.8
CCCOC(=O)C1=C(C)NC2=C(C(=O)CCC2)C1c1ccc(N(C)C)cc1 (stereo not given)	-0.1	0.7	-7.9	-3.2	90.7*
SMILES	PP1 inh	PP5 primary	CSC inhib	Calb FLC	ALR H2O2 inh
CCn1cnc2sc(C(=O)O)c(C)c2c1=O	-2.4	-1.6	/	-30.4	-9.6
CCOC(=O)c1c(OCC)[nH]c2c1cc(O)c1ccccc12	0.9	3.5	22.7	33.9	99.3*
O=[N+]([O-])c1cc([N+](=O)[O-])c2cccnc2c1Oc1ccccc1O	5.5	1.9	19.8	6.5	-0.4
O=C1NC(=Nc2ccc(Cl)cc2)/C(=C/c2ccco2)S1	13.8	0.7	25.9	-23.6	86.8*
CCOc1ccc2nc(SCC(=O)NCc3ccc(S(N)(=O)=O)cc3)sc2c1	-0.8	3.8	-13.6	7.6	-10.1
COc1ccc(-c2nc(CN3CCN(C(=O)c4ccco4)CC3)c(C)o2)cc1OC	-1.9	0.7	/	-2.8	-8.1
CCOc1ccc(-c2csc(NNC3=NCCCCC3)n2)cc1	1.1	1.2	26.4	-17.3	98.9*
Nc1nnnn1/N=C/C(Br)=C/c1ccccc1	-11.4	0.6	122.0*	56.1	-15.2
CC(=O)N/C(=C\c1ccccc1)C(=O)Nc1ccc(O)cc1	-1.9	-0.2	2.9	30.2	99.3*
CCOC1=C/C(=C/c2c(N)n3nc(-c4ccccc4)sc3nc2=O)C=CC1=O	/	/	/	37.3	/
CCCn1c(SCC(=O)NCc2ccco2)nc2c1c(=O)n(C)c(=O)n2C	-4.6	-0.2	-1.6	-5.9	6.0
